Compound activity deposited in PubChem by National Center for Advancing Translational Sciences (NCATS).
Lassa entry inh – inhibitors of Lassa virus binding or cell entry | AID 540256 | Lassa virus pseudotype entry inhibition, cell reporter | Potency, µM (series often up to 37.9 µM), usual class: inhibitors | 1.2% of 300,000 active; calls by dose curve; tested in HEK293 cells; further: nearly all actives have a fitted effect of over 50% in size
HCV inhibitor – HCV inhibition | Potency, µM (top dose mostly 41.8 µM), usual class: inhibitors | 3.4% of 340,000 active | Huh7.5.1 HCVcc-Cre infection, luciferase reporter, 44 h | AID 651820; active means well fitted inhibition curve with a large enough effect; inconclusive means small, poorly fitted or top-dose-only effect, or another doubt; inactive means no such curve, though single readings can be large or run the other way
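Reporter virus HCVcc-Cre (~0.5 moi) infects cells exposed to compound; seeding density 1,000 cells/well with 4 h settling beforehand. Luminescence, 15 sec read, taken 44 h post-infection following a 15 min RT substrate incubation.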
Vaccinia mCherry – vaccinia inhibition (mCherry reporter); AID 720579; Potency, µM (top dose mostly 36.5 µM), most hits filed as inhibitors; Vaccinia virus mCherry reporter infection, fluorescence; 0.63% of 310,000 active; calls by dose curve; tested in A549 cells; further: nearly all actives have a fitted effect of over 35% in size
HCMV inh – blocks human cytomegalovirus replication. HFF cells, HCMV-luciferase reporter, 72 h; active compounds read low. activity change, negative = inhibition, % at 57.5 µM. 4.5% of 410,000 active. AID 1259415; in the data active means activity change below about -60%; inconclusive means no clear call, values can overlap the other calls; inactive means above about -39%
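After 16 h attachment at 37C, HFF cells received test compound and HCMV-luciferase (1 PFU/cell); reporter luminescence read 72 h later, data normalized against buffer-only and known inhibitor Salinomycin.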
MARV entry inh – blocks Marburg virus binding to or entry into cells | Marburg virus pseudotyped entry inhibition, cell reporter | Potency, µM (titrated, usually from 37.8 µM), actives largely listed as inhibitors | 1.8% of 300,000 active | AID 540276; calls by dose curve; tested in HEK293 cells
Vaccinia Venus – inhibitors of vaccinia virus (Venus reporter); Vaccinia virus Venus reporter expression, fluorescence; Potency, µM (highest dose often 36.5 µM), usual class: inhibitors; 0.46% of 330,000 active; calls by dose curve; tested in A549 cells; further: nearly all actives have a fitted effect of over 30% in size
Hits are given with their value; – = inactive; ? = inconclusive; · = no result shown; ! = a repeat was not active; [ ] = remark or other dose. Only some compounds are listed: those with a hit (about 7.8% of all), similar ones and a draw of the others.

SMILES	Lassa entry inh	HCV inhibitor	Vaccinia mCherry	HCMV inh	MARV entry inh	Vaccinia Venus
COC(=O)C1=C(c2ccc(-c3ccccc3)c(F)c2)C[C@@H]2CC[C@H]1N2C(=O)NCCOc1ccccc1Cl	·	14µM	?	–	·	?
COc1ccc(-c2nc(CNS(=O)(=O)c3ccc(F)cc3)cs2)cc1	?	·	–	-73	–	–
Cc1cccc(N2CCN(C(=O)c3ccc4c(c3)N(Cc3ccccc3F)C(=O)c3ccccc3S4=O)CC2C)c1 (centres undefined)	?	·	–	-64	13µM	–
CCN1CCN(c2ccc(S(=O)(=O)N3CCCCC3)cc2NC(=O)c2ccc([N+](=O)[O-])o2)CC1	?	3.5µM	4µM	–	?	10µM
CCOC(=O)c1ccc(N2C(=O)c3[nH]nc(-c4ccc(OC)cc4)c3C2c2cccc(O)c2)cc1 (centres undefined)	?	·	?	-106.8	?	–
CC1CCN(C(=O)Cn2c(=O)n(CCCCCC(=O)NCc3ccccc3Cl)c(=O)c3sccc32)CC1	?	·	–	–	?	–
Fc1ccc(N=C2NN=C(c3cc(F)ccc3F)CS2)cc1	?	?	?	–	?	?
COc1cc(/C=C2/C(=O)N(C)C(=S)N2C)ccc1OCc1cccc(F)c1	–	?	–	-67.6	–	–
COC(=O)c1cc(CNC(=O)c2ccc3ncccc3c2)cc(NC(=O)c2ccccc2Cl)c1	·	·	–	·	·	–
CCSc1nnc(NC(=O)c2cccc(OCc3c(C)noc3C)c2)s1	?	–	·	–	?	·
CCOC(=O)C1(Cc2cccc(OC)c2)CCN(Cc2cccc(OC)c2O)CC1	?	?	–	-73	?	–
CCCCN1C=CC(=C2C(=O)c3ccccc3C2=O)C=C1	?	–	–	-88.1	?	–
COc1ccc(NC(=O)CN(C)C(=O)CSC(c2ccccc2)c2ccccc2)cc1	·	13µM	·	?	·	·
c1ccc(CCSc2ncnc3nc[nH]c23)cc1	–	13µM	–	?	?	–
O=c1c2cc3c(cc2[nH]c(=S)n1C1CCN(Cc2ccccc2)CC1)OCO3	–	13µM	–	–	?	–
O=C1COc2cc(S(=O)(=O)CCC(=O)NC3CCCCC3)c(Cl)cc2N1	–	·	–	–	·	–
Clc1ccc(C2=C3CCCCn4c(-c5ccccc5)c[n+](c43)C2)cc1	–	–	–	–	?	–
CC1CCCCN1C(=O)c1ccc2c(c1)N(Cc1cccc(Cl)c1)C(=O)c1ccccc1S2=O (centres undefined)	–	·	–	-68	·	–
c1ccc(CNc2nc3ccccc3[nH]2)cc1	?	–	–	–	?	–
COc1ccc(C(C)n2c(C)c3c(C)nnc(C)c3c2C)cc1 (centres undefined)	–	?	?	-81!	?	?
Cc1ccc(C)c(CNC(=O)c2ccc3c(c2)nc2n3CCOC2)c1	?	·	–	–	·	–
CC(=O)Nc1ccc(NC(=O)c2ccc3c(c2)N(Cc2cccc(Cl)c2)C(=O)c2ccccc2S3=O)cc1 (centres undefined)	?	·	–	-95	·	–
COc1cc2ncc(S(=O)(=O)c3ccccc3)c(N3CCCC(C)C3)c2cc1OC (centres undefined)	·	11.2µM	?	–	·	?
Cc1cc(C)nc(N(C#N)Cc2ccc([N+](=O)[O-])cc2)n1	–	–	–	–	–	–
COc1ccc(S(=O)(=O)N2CCCCC2)cc1NC(=O)c1ccc([N+](=O)[O-])o1	–	10µM	–	–	–	–
SMILES	Lassa entry inh	HCV inhibitor	Vaccinia mCherry	HCMV inh	MARV entry inh	Vaccinia Venus
CCOC(=O)c1ccc(N2C(=O)c3[nH]nc(-c4ccc(C)cc4)c3C2c2ccc(O)cc2)cc1 (centres undefined)	?	·	–	-74.0	10µM	–
COC(=O)C1=C(c2ccc3ccccc3c2)C[C@@H]2CC[C@H]1N2C(=O)NC(C)C	·	–	–	-63	·	–
Nc1c(Br)cc(C=O)cc1Br	·	·	–	·	·	–
CCCN(C(=O)c1cc(S(=O)(=O)N2CCc3ccccc32)cn1C)c1ccc(OCC)cc1	–	·	–	-75	·	–
CCCCCOC(=O)[C@H](C)c1c(C)[nH]c(=S)[nH]c1=O	·	·	·	·	–	·
CC(=O)Nc1ccc(NC(=O)c2cc([N+](=O)[O-])cc([N+](=O)[O-])c2)cc1	–	–	–	–	–	–
Cc1ccc(C)c(NC(=O)c2ccc3c(c2)CCCN3S(C)(=O)=O)c1	–	·	–	–	?	–
CCOC(=O)N1CCN(C(=O)c2ccc3c(c2)N(Cc2cccc(Cl)c2)C(=O)c2ccccc2S3=O)CC1 (centres undefined)	?	18µM	–[7.34 µM]	?	·	–[7.34 µM]
CC(C)=CCCC(C)=CCN1C(=O)[C@]2(O[C@H](COc3ccccc3)CC3=CCCC32)c2c(Br)cccc21 (some centres undefined)	·	·	·	·	–	·
S=C(Nc1ccccc1)Nc1nc2ccccc2n1CCOc1ccccc1	–	6.3µM	·	–	?	·
Cc1ccc(C(=O)N2CCc3cc(CNC(=O)CSc4ccccc4)ccc32)cc1	?	·	–	?	·	–
O=C(CSc1nc2c(oc3ccccc32)c(=O)[nH]1)Nc1cccc(Cl)c1	·	·	–	–	?	–
Cc1csc(CNc2ncnc3ccc(-c4ccoc4)cc23)c1	·	·	·	-85.9	·	·
CCOc1ccc(CNC(=O)c2ccccc2NC(=O)c2nsc3ccccc23)cc1	–	·	–	–	·	?
CN(C1CCCCC1)S(=O)(=O)c1ccc2c(c1)c(=O)c(C(=O)NCc1ccc(F)cc1)cn2C	–	·	–	–	–	–
Cc1cc(C)nc(N(C#N)CC(=O)c2ccccc2)n1	?	16µM	?	–	?	?
CN(C)S(=O)(=O)c1cccc(NC(=O)CSc2ncnc3ccccc23)c1	?	7.9µM	?	–	?	?
CCc1ccc(C(=O)CN(C#N)c2nc(C)cc(C)n2)cc1	?	?	?	?	11µM	?
O=C(Cn1c(SCc2ccccc2F)nc2ccncc21)Nc1ccccc1C(F)(F)F	?	·	–	–	–	–
CCN1CCN(c2c(S(=O)(=O)c3ccc(OC)cc3)cnc3cc(OC)c(OC)cc23)CC1	·	·	–	–	?	–
COc1ccc(NC(=O)CSCC(=O)N(C)CC(=O)Nc2c(C)cccc2C)cc1	·	–	·	-102	·	·
COc1ccc(Nc2ncnc3onc(-c4ccc(Cl)cc4)c23)cc1Cl	13µM	·	–	–	7.1µM	–
COc1ccc(OC)c(-c2noc(CSc3nnc(-c4ccccc4)n3-c3ccccc3)n2)c1	–	·	–	–	–	–
CN1CCN(c2ccccc2NC(=O)c2ccc(N3CCCCC3)c([N+](=O)[O-])c2)CC1	·	?	·	–	·	·
CCCn1c(SCC(=O)Nc2cccc(S(=O)(=O)N(C)C)c2)nc2ccccc2c1=O	–	?	–	–	11µM	–
CCn1cc([N+](=O)[O-])c(C(=O)N2CCOCC2)n1	?	–	–	–	?	–
Cc1ccc(NC(=O)c2ccc(Nc3c([N+](=O)[O-])cc([N+](=O)[O-])cc3[N+](=O)[O-])cc2)cc1	?	10µM	–	-94	10µM	?
O=C(Cn1nc(Cc2cccnc2)c2ccccc2c1=O)Nc1cccc(C(F)(F)F)c1	–	·	–	?	–	–
